Assay outcomes: PubChem, National Center for Advancing Translational Sciences (NCATS)
MCF10A rerep = DNA re-replication induction in MCF 10a cells | Potency, µM (series often up to 46.1 µM), inactives show at the top dose activity, positive = re-replication, most hits filed as activators | AID 624296 | hit rate 2.9% among 350,000 | MCF 10A DNA re-replication, Hoechst nuclear intensity, 48 h; also: % of control where 0% means no effect; nearly all actives have a fitted effect of over 50% in size
KB-V1 MDR tox = kills drug-selected multidrug resistant KB-V1 cells; hit rate 3.4% among 400,000; KB-V1 MDR cells viability, CellTiter-Glo, 72 h; Potency, µM (highest dose often 46.1 µM), usual class: cytotoxic; also: % is scaled to controls: 0 for no effect and ±100 for the full control effect; nearly all actives have a fitted effect of over 60% in size
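Luminescent ATP read-out (CellTiter-Glo, 10 min) measures survival of drug-selected KB-V1 MDR cells after 72 h, 37 degrees C compound exposure. Medium: phenol-red-free DMEM, 10% FBS. Values from fitted concentration-response curves.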
SW480 rerep = induces DNA re-replication in SW480 colon adenocarcinoma cells | Potency, µM (doses to about 46.1 µM), without a hit: at the top dose re-replication activation, usual class: activators | hit rate 1.8% among 340,000 | SW480 DNA re-replication, Hoechst DNA content imaging, 48 h | AID 624297; also: % of control where 0% means no effect; nearly all actives have a fitted effect of over 55% in size
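Image-based DNA-content assay: after two days of treatment, nuclei were labelled with the DNA dye Hoechst and imaged, and hits were compounds raising the count of nuclei showing high fluorescence intensity.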
KB-3-1 cytotox = kills parental KB-3-1 adenocarcinoma cells; KB-3-1 viability, CellTiter-Glo ATP luminescence, 72 h; Potency, µM (top dose mostly 46.1 µM), actives largely listed as cytotoxic; hit rate 1.4% among 400,000; AID 1347075; also: % is scaled to controls: 0 for no effect and ±100 for the full control effect; nearly all actives have a fitted effect of over 60% in size
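Multi-concentration cytotoxicity screen in KB-3-1 cells grown in DMEM lacking phenol red with 10% FBS. After 72 h at 37 °C with compound, ATP-dependent luminescence was recorded.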
ELG1 repair inh = ELG1-dependent DNA repair inhibition; AID 504467; Potency, µM (highest dose often 46.1 µM), for the others: top-dose activity change, negative = inhibition, most hits filed as inhibitors; hit rate 2.3% among 330,000; HEK293T ELG1-luciferase reporter, luminescence, 16 h; DNA damage induced by 5-fluorouridine; also: % is scaled to controls: 0 for no effect and ±100 for the full control effect; nearly all actives have a fitted effect of over 55% in size
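Reporter activity after DNA damage by 5-fluorouridine is monitored. Compound-treated cells incubate 16 hr at 37 °C, then ONE-Glo is added for 30 min before luminescence reading.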
An asterisk follows results filed as active; i = inactive; ? = inconclusive; · = no result shown; ! = not active in a repeat. In the library only some 8.2% were active in any assay of this set; here they are far more common. Calls follow the shape of the dose curve; as a rule, active = well fitted curve in the direction sought with a large enough effect; inconclusive = small, poorly fitted or top-dose-only effect, or another doubt; inactive = no such curve, though single readings can be large; an effect the other way counts as inactive or inconclusive. Potency is read from the fitted curve at half-maximal effect.

SMILES | MCF10A rerep | KB-V1 MDR tox | SW480 rerep | KB-3-1 cytotox | ELG1 repair inh
Cc1ccc(-n2c(C)cc(C(=O)COC(=O)c3ccc[nH]c3=O)c2C)cc1 | -2% | 18µM* | -59% | i | ?
Cc1ccc(C(=O)N/C(=C/c2ccc(-c3cccc([N+](=O)[O-])c3)o2)C(=O)NC(C)(C)C)cc1 | 7% | i | 12% | i | ?
CN1CCN(CCCN2c3ccccc3Sc3ccc(S(=O)(=O)N(C)C)cc32)CC1 | ? | 21µM* | -38% | i | -8%
CCCCCOc1ccc(CN2CCOCC2)cc1Cl | 17% | i | 0% | i | ?
COc1ccc(S(=O)(=O)NCc2ccncc2)cc1OC | -19% | i | -4% | i | 7.3µM*
CCOc1ccc(C2c3c(-c4ccccc4O)n[nH]c3C(=O)N2Cc2ccncc2)cc1 (stereo unspecified) | · | i | · | ? | ·
Cc1ccc(CSCC(=O)Nc2cc(S(=O)(=O)N3CCOCC3)ccc2OCC(F)(F)F)cc1 | 2% | 15µM* | 6% | ? | ·
CN(C)c1ccc(/C=C/c2cc(Cl)nc3ccccc23)cc1 | · | 13µM* | · | ? | ·
O=C(NCCc1ccc(Cl)cc1)c1nnc(Cc2ccc(Cl)cc2Cl)o1 | · | i | · | i | ·
CC1CCCCC1N1CN=C(Nc2nc3ccccc3s2)NC1 (stereo unspecified) | 6% | 18µM* | 0% | i | -4%
O=C(NCc1nc2ccccc2[nH]1)c1cccc(S(=O)(=O)N2CCCCC2)c1 | 1% | i | -7% | i | -10%
COc1cccc(-c2cc(C(F)(F)F)nc(-n3nc(C)c(Br)c3C)n2)c1 | · | i | · | i | ·
CC1CCCCN1c1nc(-c2ccncc2)nc2ccccc12 (stereo unspecified) | ? | ? | ? | i | -35%
CC(C)(C)c1ccc(C(=O)N2CCNCC2)cc1 | 8% | i | -7% | i | 10%
O=C1NC(=O)C(=CC=Cc2ccccc2)S1 | · | i | · | i | ·
Cc1ccc(C(=O)N(C)Cc2ccc(N3CCOCC3)cc2)cc1S(=O)(=O)NCc1ccccc1 | 3% | ? | -23% | i | 21µM*
COc1cc(NC(=O)C2=C(N3CCOCC3)/C(=C\c3ccc(N(C)C)cc3)CCC2)cc(OC)c1OC | 18µM* | 2.6µM* | 10µM* | 12µM* | ?
CCN(Cc1ccccc1)C(=O)CN(c1ccc(OC)cc1)S(=O)(=O)c1c(C)nn(C)c1C | · | i | · | i | ·
O/N=C(/CBr)c1ccc2ccccc2c1 | · | i | · | i | ·
O=C(N/N=C/c1cccc2ccccc12)c1n[nH]c2c1CCCC2 | ? | 2.6µM* | 5.8µM* | 4.1µM* | 11%
Cc1cc(NS(=O)(=O)c2ccc(NC(=O)c3cc(-c4cccnc4)nc4ccc(Cl)cc34)cc2)no1 | -10% | i | -4% | i | -3%
NS(=O)(=O)c1ccc(NNC(=O)c2ccccc2C(=O)O)cc1 | -1% | i | -19% | i | 1%
CCc1cc[n+](C2=C([O-])c3ccccc3C(=O)/C2=N\S(=O)(=O)c2cccs2)cc1 | ? | i | 4.6µM* | i | 16µM*
Cc1ccccc1NC(=O)c1ccc(CN2CCC(Cc3ccccc3)CC2)cc1 | ? | 15µM* | ? | ? | -14%
COC(=O)c1ccc(NS(=O)(=O)c2ccc3[nH]c4c(c3c2)CCCCC4)cc1 | · | 23µM* | · | ? | ·
SMILES | MCF10A rerep | KB-V1 MDR tox | SW480 rerep | KB-3-1 cytotox | ELG1 repair inh
Cc1cc(O)c(C(=O)c2cnc3c(c2)COc2ccccc2-3)cc1Cl | · | i | · | i | ·
O=C(CNC(=O)c1cccnc1)c1ccc(F)cc1 | · | i | · | i | ·
Cc1ccc(C(=O)N2CCN(c3ccc(NC(=O)c4cccs4)cc3)CC2)cc1 | 2% | · | -1% | · | 9.2µM*
CCOc1ccc(S(=O)(=O)N(C(=O)c2ccco2)c2cc3sc(=O)oc3c3ccccc23)cc1 | ? | ? | 2% | i | ?
N#Cc1cc2c(nc1SCC(=O)NCc1ccc3c(c1)OCO3)CCCCC2 | ? | 13µM* | -1% | i | -12%
COc1cc2ccc(=O)oc2c(O[C@@H]2O[C@H](CO)[C@@H](O)[C@H](O)[C@H]2O)c1O | 16µM* | i | 8.2µM*! | i | 26%
COC(=O)CSc1nc2ccccc2nc1SCC(=O)OC | 23µM* | i | 18µM* | i | 11%
